In PubChem BioAssay AID652067 (The Scripps Research Institute Molecular Screening Center, 2013):
Hit rate of the full screen: of about 370,000 compounds, about 5,400 (1.5%) were called active. Many of the other results were omitted from the sample, so actives are more common in it than they were. Unmarked numbers belong to inactive results.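 Rule for the calls: active = activation above the mean of all tested compounds plus 3 SD (cut at about 5.5% in these data); inactive = the rest.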

System: DAF-12 nuclear receptor (Haemonchus contortus)
Experiment: H. contortus DAF-12 nuclear receptor activators, primary screen, cell-based, luminescence, HEK293, lit1-tk-luc reporter (AID 652067);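 note: 100% = response to 3 µM Δ7-dafachronic acid high control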
Conditions: HEK293 hcDAF-12 lit1-tk-luc reporter, at 6.8 µM, hits give high values, 0% DMSO, 100% Δ7-dafachronic acid

SMILES	activation
OC(c1ccccc1)(c1ccccc1)C1CCN(CCCOc2ccc(-c3ccsc3)cc2)CC1	0.49%
CN(CCOc1ccccc1)C(=O)c1cc(COc2c(F)cccc2F)on1	-1.26%
Cc1cccc(-c2nc3ccccc3c(=O)n2NC(=O)Cc2ccc(Cl)cc2)c1	6.73% (active)
COc1ccc(C2CC(c3cccs3)=Nc3ccccc3S2)cc1OC (centres undefined)	7.77% (active)
COC(=O)C1=C(C)N(Cc2cccc(C(F)(F)F)c2)C(=NCc2ccccc2)NC1c1ccccc1C(F)(F)F (centres undefined)	-0.61%
O=C(COC(=O)c1ccco1)Nc1ccc(Cl)cn1	0.13%
CC(C)c1ccc(C(=O)NCCCc2ccccc2)cc1	2.26%
O=C(CNC(=O)c1ccccc1)OC(C(=O)Nc1cc([N+](=O)[O-])ccc1F)c1ccccc1 (centres undefined)	-1.31%
CC(C)(C)c1ccc(C(=O)Nc2cc(Cl)c(Br)cc2C(=O)O)cc1	2.27%
CC1CCCCC1NC(=O)Cn1c(=O)cnc2ccccc21 (centres undefined)	0.69%
CCOC(=O)N1CCN(C(=O)C[C@@H]2C(=O)N(CCc3ccc(Cl)cc3)C3=CCCC[C@]32C(=O)OCC)CC1	-4.47%
Nn1c(SCC(=O)Nc2ccc(S(N)(=O)=O)cc2)nnc1-c1n[nH]c2c1CCC2	-1.75%
COc1ccc(C(=O)COC(=O)c2ccc3ccccc3n2)cc1	0.42%
C=C(C)C#CC(Cc1ccccc1)NCC1CC1 (centres undefined)	-1.73%
CCOc1ccc(C2c3[nH]c4ccccc4c3CCN2Cc2cccn2-c2ncccn2)cc1 (centres undefined)	1.92%
Cc1cccc(NC(=O)C[C@H]2CC[C@H]3[C@@H](COc4ccc(NC(=O)Nc5ccccc5)cc4C(=O)N3C)O2)c1	-0.28%
CCc1ccc(C2=CC(=O)CC(C)(C)C2=O)cc1	1.24%
O=C(NNC(=O)c1ccccc1O)c1ccccc1O	5.92% (active)
N/C(Cc1ccc([N+](=O)[O-])cc1)=N\OC(=O)COc1ccc2ccccc2c1	-2.58%
Nc1[nH]c(/C=C2/CCCCC2n2[nH]c(=O)n(-c3ccccc3)c2=O)c(Cc2ccccc2)[n+]1Cc1ccccc1 (centres undefined)	-2.89%
CCS(=O)(=O)N1Cc2ccccc2CC1C(=O)Nc1nc2ccc(F)cc2s1 (centres undefined)	7.31% (active)
COC(=O)Nc1nc2ccc(C(=O)C3CC3)cc2[nH]1	0.63%
OC(COc1ccc2ccccc2c1)Cn1cncn1 (centres undefined)	-0.78%

SMILES	activation
Cc1ccc2nc(NC(=O)C3CSC4(C)CCC(=O)N34)sc2c1 (centres undefined)	-0.71%
Cc1c(NC(=S)NCc2ccc(F)cc2)cccc1[N+](=O)[O-]	-2.35%
COCCNC(=O)c1ccccc1-c1nc(-c2ccccc2Cl)no1	2.6%
CC(=O)c1c(Nc2ccccc2)sc(C(=O)c2ccccc2)c1C	-2.59%
C#CCOc1ccccc1/C=C1/C(=O)ON=C1C	6.39% (active)
CN1C[C@]2(C=C3CCCCC3n3c(=O)n(-c4ccccc4)c(=O)n32)N=C1NC(=O)c1ccccc1 (some centres undefined)	-1.23%
COCc1cc(N2CCN(C(=O)OC(C)(C)C)C[C@@H]2C)ccc1N1CCN(Cc2ccccc2)[C@H](C)C1	-1.75%
C/C(=N/NC(=O)c1ccc(Br)o1)c1ccc(C)o1	8.8% (active)
c1ccc(C2CNCc3c2ccc2ccccc32)cc1 (centres undefined)	6.29% (active)
COc1ccc(-c2cc(C(=O)NC(Cc3c[nH]c4ccccc34)C(=O)O)c(C)o2)cc1OC (centres undefined)	6.3% (active)
CC(C)CC(=O)N/C(N)=N/c1nc2ccccc2s1	8.5% (active)
COc1ccc(-c2nnn(Cc3nc(N)nc(N4CCCCC4)n3)n2)cc1	-2.9%
COc1cc(OC)cc(-c2nc3ccccc3c(=O)n2NC(=O)c2cccnc2Cl)c1	-1.71%
CCN1CCN(C(=O)C2(NC(=O)Nc3cccc(F)c3)CCCCC2)CC1	-1.58%
CC1=C(N2CCN(c3ncccn3)CC2)CCC1=O	-1.78%
O=C(c1cc(-c2ccc(Cl)s2)nc2ccccc12)N1CCOCC1	-1.34%
CCCCn1c(N)c(N(CC(C)C)C(=O)c2cccc(S(=O)(=O)N3CCN(C(C)=O)CC3)c2)c(=O)[nH]c1=O	-1.13%
CC(C)(C)NC(=O)C(c1cccnc1)N(C(=O)c1cnco1)c1ccc(C(C)(C)C)cc1 (centres undefined)	-2.31%
COc1ccc(C2CC=C(C(=O)O)C(c3ccccc3F)N2S(=O)(=O)c2ccc(C)cc2)cc1OC (centres undefined)	-1.61%
CCOc1ccc(NC(=O)COC(=O)C2CCC(=O)N2)c([N+](=O)[O-])c1 (centres undefined)	3.85%
C[C@H]1CCC/C=C/C(=O)c2c(O)cc(O)cc2CC(=O)O1	-4.76%
CN(CC(=O)Nc1ccc(Cl)cc1)C(=O)CNC(=O)c1ccc2ccccc2c1	6.25% (active)
COc1ccc(Cn2ccc3ccc(-c4ccc5ccn(Cc6ccccc6C)c5c4)cc32)cc1	-1.83%

SMILES	activation
C=CCn1c(SCC(N)=O)nnc1-c1ccccc1OC	-0.44%
CCn1cc(CN2CCN(CC(C)(C)C)C(CCO)C2)c2ccccc21 (centres undefined)	7.54% (active)
O=C(Nc1ccccc1C(=O)NCCCn1ccnc1)c1ccc(Cl)cc1Cl	-0.66%
Cc1ccc(Cc2c(-c3ccc(Cl)cc3)nc3c4ccccc4ccn23)cc1	3.04%
O=C(O)c1c(NC(=O)N2CCCC2)sc2c1CCCC2	-0.22%
CN(C(=O)COC(=O)c1cc(-c2ccco2)nc2ccccc12)C1CCS(=O)(=O)C1 (centres undefined)	1.58%
CC(OC(=O)c1cc2ccccc2[nH]1)C(=O)N(C)c1ccccc1 (centres undefined)	2.38%
C/C(=N\Nc1nc2ccccc2[nH]1)c1cccs1	5.49%
COc1ccccc1NC(=O)c1ccc(C)s1	9.1% (active)
O=C(CSc1nc2ccccc2nc1N1CCCCC1)N1CCN(S(=O)(=O)c2cccc([N+](=O)[O-])c2)CC1	-0.06%
COc1ccc(CNS(=O)(=O)c2cc(Br)ccc2Br)cc1	-0.97%
Cc1nc(SCC(=O)NC2CCCC2)[nH]c(=O)c1C	5.79% (active)
O=C(NCc1cccs1)C1CCN(S(=O)(=O)c2ccccc2[N+](=O)[O-])CC1	-1.15%
CCC1C(=O)c2ccccc2N(C)C1=O (centres undefined)	4.03%
O=S(=O)(c1ccc2c(c1)OCCCO2)N1CCN(S(=O)(=O)c2c(F)cccc2F)CC1	-1.98%
Cc1cc2c(C)nc(N/N=C/c3ccccc3)nc2o1	-0.61%
Cc1ccc(NC(=O)N2CCC(C(=O)NCc3ccc(F)cc3)CC2)cc1	-0.76%
COC(=O)c1cccc(Cn2ccc3ccc(-c4ccc5ccn(C(=O)c6ccccc6C)c5c4)cc32)c1	-0.36%
C=CCN1C(=O)[C@H](CC(=O)N2CCN(C(=O)OCC)CC2)[C@@]2(C(=O)OCC)CCCC=C12	-0.81%
CCOC(=O)C1(Cc2ccccc2)CCN(Cc2cn(C(C)=O)c3ccccc23)CC1	4.1%
Cc1cc(C)cc(NC(=O)N2CCC(N(C)CCC(C)C)CC2)c1	-0.86%
Clc1cccc2c1C1CC2CCN1Cc1ccccc1 (centres undefined)	-1.68%
CC(C)N(Cc1ccccc1)C(=O)COC(=O)c1cnccn1	-0.24%

SMILES	activation
CC(=O)N1C(=O)/C(=C2\SC(=S)N(NC(=O)c3ccc(O)cc3)C2=O)c2ccccc21	8.31% (active)
CCC(C)(C)C1CCC(=NNC(=O)c2ccc(Br)o2)CC1 (centres undefined)	4.11%
CCCCCCCCN1C(=O)[C@@H](CC(=O)NCCCC)C[C@@]2(C(=O)OC)C1=C[C@H](C(C)(C)C)O[C@@H]2C	2.12%
Fc1ccccc1-c1cc2cc3c(cc2cn1)OCO3	5.75% (active)
Cc1ccc(N)cc1CN1CCN(c2ncc(Cc3ccccc3)cn2)CC1	-1.34%
Cc1ccc(-n2c(SCC(=O)Nc3cccc4ccccc34)nnc2-c2ccccn2)cc1	0.59%
CN(NC(=O)C1CC(=O)N(c2ccccc2)C1)C1=NS(=O)(=O)c2ccccc21 (centres undefined)	1.93%
Cc1ccc(C(=O)C2CCN(CC(=O)NCCC(C)C)CC2)cc1	-1.66%
Cc1nnc(SCC(=O)N2CCN(c3ccccc3)CC2)n1-c1ccccc1	6.51% (active)
CC(C)c1nc2cc(C(=O)NC(C)c3cnn(C)c3)ccc2o1 (centres undefined)	-1.66%
O=C(NC1CCCCN(Cc2cccc(C(F)(F)F)c2)C1=O)c1ccccc1I (centres undefined)	-2.6%
O=C(O)c1ccccc1-c1ccccc1C(=O)Nc1ccccc1Br	1.04%
Cc1cc(NC(=O)Nc2ccccc2[N+](=O)[O-])no1	-0.4%
CCCCOCCCNC(=O)C[C@H]1C[C@@]2(C(=O)OC)C(=C[C@H](C(C)(C)C)O[C@@H]2C)N(CCc2ccc(OC)c(OC)c2)C1=O	1.41%
CN(CCO)c1cccc2c1S(=O)(=O)N(Cc1cn(Cc3ccc(C(F)(F)F)cc3)nn1)Cc1ccccc1O2	1.99%
O=C(NCCOc1ccccc1)c1ccccc1F	6.22% (active)
Cc1ccc(NC(=O)Nc2cc(C)nn2-c2ccccc2)cc1	-0.41%
CCCOc1ccc(C(=O)NCCc2ccccc2)cc1	7.01% (active)
CCOC(=O)[C@]12CCCC3=C1N(CCC3)C(=O)[C@@H](CC(=O)NCc1cccs1)C2	-2.04%
CN(CC(=O)Nc1cccc(F)c1)C(=O)C1CC(=O)N(CCc2ccccc2)C1 (centres undefined)	6.61% (active)
